This is a sample that favours compounds with a hit; in the whole collection about 12% have one here.
BAZ2B inh = qHTS Assay for Inhibitors of BAZ2B; Bromodomain adjacent to zinc finger domain protein 2B (Homo sapiens), Q9UIF8; AlphaScreen BAZ2B-H3K14Ac peptide displacement; Potency, µM (series often up to 114 µM), without a hit: at the highest dose activity change, negative = inhibition, usual class: inhibitors; actives 4.4% (n = 360,000); AID 504333, 2011; also: % is scaled to controls: 0 for no effect and ±100 for the full control effect; nearly all actives have a fitted effect of over 60% in size
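Compounds, titrated to a top concentration of 110 uM, were incubated 30 min at room temperature with preformed BAZ2B/acetyl-K14 H3 peptide complex (50 nM each). Proximity signal was measured by AlphaScreen after 20 min with beads.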
HP1b chromo inh = HTS for Inhibitors of HP1-beta Chromodomain Interactions with Methylated Histone Tails; Chromobox protein homolog 1 (Homo sapiens), P83916; AlphaScreen HP1-beta / biotin-H3K9me3 peptide binding; Potency, µM (top dose mostly 114 µM), inactives show at the top dose activity change, negative = inhibition, hits mostly inhibitors; actives 0.56% (n = 390,000); AID 540317, 2011; also: nearly all actives have a fitted effect of over 70% in size
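Compound inhibition of the preformed complex between 50 nM HP1-beta and 50 nM biotinylated H3K9me3 peptide was read by AlphaScreen. Buffer was PBS pH 7.4 with 0.01% Tween-20. Incubations ran 30 min at room temperature, with 10 ug/mL donor/acceptor beads.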
JMJD2A Tudor inh = qHTS Assay for Inhibitors of JMJD2A-Tudor Domain | Lysine-specific demethylase 4A (Homo sapiens), O75164 | AlphaScreen JMJD2A-Tudor / H3K4me3 peptide binding | Potency, µM (titrated, usually from 114 µM), for inactives: at the top dose activity change, negative = inhibition, actives largely listed as inhibitors | actives 4.4% (n = 390,000) | AID 504339, 2011; also: % is scaled to controls: 0 for no effect and ±100 for the full control effect; nearly all actives have a fitted effect of over 50% in size
Target sequence (O75164 whole entry, looked up, the tested form may be a part): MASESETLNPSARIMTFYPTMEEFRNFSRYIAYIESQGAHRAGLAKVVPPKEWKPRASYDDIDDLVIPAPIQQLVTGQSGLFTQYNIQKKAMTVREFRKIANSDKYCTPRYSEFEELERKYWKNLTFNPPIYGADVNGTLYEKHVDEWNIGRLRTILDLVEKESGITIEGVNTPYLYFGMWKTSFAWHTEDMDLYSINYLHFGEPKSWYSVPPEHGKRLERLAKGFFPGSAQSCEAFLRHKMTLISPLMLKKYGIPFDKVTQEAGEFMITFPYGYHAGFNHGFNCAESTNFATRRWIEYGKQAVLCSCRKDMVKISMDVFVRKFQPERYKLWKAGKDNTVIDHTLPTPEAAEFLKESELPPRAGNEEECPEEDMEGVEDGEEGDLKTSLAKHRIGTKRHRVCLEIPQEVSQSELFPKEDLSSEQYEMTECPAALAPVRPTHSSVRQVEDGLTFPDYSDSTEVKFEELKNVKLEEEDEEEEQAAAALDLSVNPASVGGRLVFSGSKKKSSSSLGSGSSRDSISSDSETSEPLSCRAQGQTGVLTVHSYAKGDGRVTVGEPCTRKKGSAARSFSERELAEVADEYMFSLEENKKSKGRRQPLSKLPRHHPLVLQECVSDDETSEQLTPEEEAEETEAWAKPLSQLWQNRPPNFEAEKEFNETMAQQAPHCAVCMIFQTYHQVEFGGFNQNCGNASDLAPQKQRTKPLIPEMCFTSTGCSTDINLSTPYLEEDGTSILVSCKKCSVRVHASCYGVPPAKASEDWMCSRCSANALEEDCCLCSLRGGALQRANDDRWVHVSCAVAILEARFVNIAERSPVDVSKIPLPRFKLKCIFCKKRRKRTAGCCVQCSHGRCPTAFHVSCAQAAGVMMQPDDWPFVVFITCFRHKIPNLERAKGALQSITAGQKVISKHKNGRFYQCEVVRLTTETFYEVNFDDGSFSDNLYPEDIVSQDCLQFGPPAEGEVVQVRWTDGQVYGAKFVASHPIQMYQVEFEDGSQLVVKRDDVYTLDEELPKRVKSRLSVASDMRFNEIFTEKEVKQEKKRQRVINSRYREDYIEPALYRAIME
Sfp PPTase inh = qHTS Assay for Inhibitors of Bacillus subtilis Sfp phosphopantetheinyl transferase (PPTase). Biochemical Sfp PPTase activity, qHTS. Potency, µM, inactives show largest response in the series, negative = inhibition, usual class: inhibitors. actives 3.5% (n = 310,000). AID 1490, 2009;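 also: the enzyme is Sfp with the accession as filed and its product quenches rhodamine fluorescence; 0% = enzyme reaction without inhibitor and -100% = no enzyme wells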
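Reaction rates are the 30-min fluorescence difference (ex 525, em 598 nm) in wells containing 15 nM Sfp, 5 uM rhodamine-CoA and 12.5 uM BHQ-2-YbbR at pH 7.6 with 10 mM MgCl2.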
G9a inh = qHTS Assay for Inhibitors of Histone Lysine Methyltransferase G9a | Histone-lysine N-methyltransferase EHMT2 (Homo sapiens), Q96KQ7 | G9a H3K9 monomethylation, AlphaScreen, 2 h | Potency, µM (top dose mostly 102 µM), for the others: at the top dose activity, negative = inhibition, usual class: inhibitors | actives 8.8% (n = 350,000) | AID 504332, 2011; also: % is scaled to controls: 0 for no effect and ±100 for the full control effect; nearly all actives have a fitted effect of over 75% in size
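G9a (20 nM) preincubated 15 min RT with compounds, then 500 nM biotinylated H3K9 peptide and 20 uM SAM added; 2 h RT reaction. Monomethyl-H3K9 product detected by AlphaScreen with anti-H3K9me1 antibody, streptavidin donor and anti-rabbit IgG acceptor beads.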
Active calls of the source: *; ? = inconclusive; · = no result shown; [ ] = remark or other dose. Calls follow the shape of the dose curve; as a rule, active = well fitted curve in the direction sought with a large enough effect; inconclusive = small, poorly fitted or top-dose-only effect, or another doubt; inactive = no such curve, though single readings can be large; an effect the other way counts as inactive or inconclusive. Potency is read from the fitted curve at half-maximal effect.

SMILES	BAZ2B inh	HP1b chromo inh	JMJD2A Tudor inh	Sfp PPTase inh	G9a inh
CCOc1ccc(NC(=O)CN2C(C(=O)OC)=C(c3ccccc3)c3cc(Cl)ccc3S2(=O)=O)cc1	-4%	17%	-6%	·	-9%[59 µM]
COc1cccc(-n2nc(C#N)c(Cl)cc2=O)c1	-23%	75%	-27%	2%	50µM*
CCOc1ccc(-n2nnnc2SCC(=O)NNC(=O)c2ccco2)cc1	0%	-7%	22µM*	-8%	·
Cn1c(SCCCC(=O)c2ccc(F)cc2)nnc1-c1ccncc1	15%	24%	-16%	-3%	7%[2.33 µM]
CC(=O)OCC(NC(=O)C(Cc1ccccc1)NC(=O)OC(C)(C)C)C1OC(n2cc(F)c(=O)[nH]c2=O)C(OC(C)=O)C1OC(C)=O (stereo unspecified)	·	31%	-6%	13%	·
COc1cnc(-c2ccccn2)nc1Oc1ccccc1	25µM*	45%	89µM*	7%	-4%
CCc1ccc(NC(=O)CCCc2nnc3n(C(C)CC)c(=O)c4sccc4n23)cc1 (stereo unspecified)	?	13%	-14%	·	2%[59 µM]
Cc1ccc(NC(=O)C(C)SCc2nc3sc(C)c(C)c3c(=O)[nH]2)nc1 (stereo unspecified)	3%	28%	-13%	·	14µM*
CCCN(CCC)C(=O)Cn1c(=O)n(-c2ccc(Cl)cc2)c(=O)c2c3c(sc21)CCCC3	-3%	21%	-9%	·	0%[59 µM]
CCCCC(Sc1ccc2nnc(-c3ccccn3)n2n1)C(=O)O (stereo unspecified)	·	-5%[57 µM]	?	·	·
COc1ccccc1/C=C1\SC(=S)N(CCC(=O)NCCCn2ccnc2)C1=O	50µM*	32%	-1%	2%	?
Cc1ccc(C2CC(=O)N3CN(c4ccc(Br)cc4)CSC3=C2C#N)o1 (stereo unspecified)	56µM*	-6%	22µM*	1.3µM*	?
COc1cc(/C=N/NC(=O)c2ccc(Cn3cc([N+](=O)[O-])cn3)o2)cc(Br)c1O	-28%	16%	-11%[57.1 µM]	-6%	8.9µM*
COC(=O)C1=CN(c2ccc(OC)cc2)C=C(C(=O)OC)C1c1ccc(C)c([N+](=O)[O-])c1	-34%	-7%	?	10%	-3%[59 µM]
O=C(Nc1nn[nH]n1)c1cccc(Oc2ccccc2)c1	12%	30%	?	-6%	40µM*
Cc1no[n+]([O-])c1COc1ccc(/C=N/n2nnnc2N)cc1	4%	18%	-2%	-1%	6%[59 µM]
O=C(O)C1C2C=CC(C2)C1C(=O)NCc1ccccc1F (stereo unspecified)	1%	41%	-8%	5%	12%
Cc1ccc(NC(=O)c2cc(N3C(=O)C=CC3=O)ccc2Cl)cc1C	?	?	10µM*	14µM*	1.6µM*
CC(=O)N1CCC(N(CCN2CCOCC2)C(=S)Nc2ccc(C)cc2C)CC1	-3%	42%	3%	15%	1%[59 µM]
CCN(CC)CCNc1nc(-c2ccc(OC)cc2)c(-c2ccc(OC)cc2)s1	?	4%	?	-17%	·
COc1ccccc1C1C([N+](=O)[O-])=CC([N+](=O)[O-])=CN1C (stereo unspecified)	6%	47%	8%	-24%	?
COc1ccc(C(=O)N2N=C(c3cccc(OC)c3)CC2(O)C(F)(F)F)cc1 (stereo unspecified)	2%	52%	7%	50µM*	-5%
CC(C)C[C@@H](CNCC(=O)[C@H](Cc1c[nH]c2ccccc12)NC(=O)c1[nH]cnc1C(=O)N[C@@H](C)CN)NC(=O)c1nc[nH]c1C(=O)N[C@@H](CC(=O)O)C(=O)O	·	22%	20µM*	·	·
Cc1ccc(S(=O)(=O)N2C[C@@H]3[C@H]4CC[C@H](C4)[C@@H]3[C@@H](C)[C@H]2c2ccco2)cc1	·	16%	18%	·	·
Cc1ccc(CN2CCSc3ccc(C(=O)Nc4cc(C)cc(C)c4)cc32)cc1	0%	49%	-14%	·	6%[59 µM]
SMILES	BAZ2B inh	HP1b chromo inh	JMJD2A Tudor inh	Sfp PPTase inh	G9a inh
COc1ccc(-c2cc(C)no2)cc1S(=O)(=O)NCc1ccco1	-19%	19%	-18%	·	?
CCc1nnc(NS(=O)(=O)c2ccc(NC(=S)NC(=O)c3ccncc3)cc2)s1	?	9%	?	-3%	50µM*
NC(=S)N=Nc1c(O)n(Cc2ccccc2)c2ccccc12	?	18%	-21%	10%	20%[59 µM]
O=C(CNC(=O)[C@@H]1Cc2ccccc2CN1)NCc1ccco1	-12%[57.1 µM]	48%	-17%	1%	71µM*
COC(=O)CCc1sc(Nc2ccc(OC)cc2)nc1-c1ccc(OC)cc1	-34%	-16%	?	·	8.9µM*
O=C1Nc2ccccc2C1=Nc1ccc(S(=O)(=O)Nc2nccs2)cc1	-18%	-30%	56µM*	9%	?
CCOC(=O)c1[nH]c(C)c(C)c1C	?	-33%	79µM*	5%	32%[12.7 µM]
Cc1ncc(CO)c(/C=N/N=C/c2ccccc2O)c1O	?	-2%	?	-11%	14%[59 µM]
Cc1ccc(-c2nn3c(=O)cc(CN4CCN(C(=O)/C=C/c5ccccc5)CC4)nc3s2)cc1	3%	23%[57 µM]	4%	·	3%[59 µM]
COc1ccc(N2C(=O)[C@@H]3[C@H](C2=O)[C@H]2c4ccccc4C=CN2[C@@H]3C(=O)Nc2ccccc2)cc1	-31%	5%	?	-5%	8.9µM*
CC(=O)Oc1ccccc1C(=O)C=Cc1cccc([N+](=O)[O-])c1	·	-18%	?	·	·
O=C(O)c1cc2[nH]c3c(c2cc1Cl)CCCC3	-8%	10%	-30%	26%	2%[0.501 µM]
O=C1CCC[C@@H]2Cc3[nH]c4c(Cl)ccc(Cl)c4c3[C@@H]3CCN1[C@H]23	-11%	-10%	-30%	0%	50µM*
CCCCCCCCCCCCCCCC(=O)OC(CO)CO	·	·	·	12%	·
Cn1c(=Nc2ccc(N3CCOCC3)cc2)ccc2ccccc21	?	-9%	-11%	7%	?
CCOc1ccc(-c2nnc(SCc3nc4ccccc4[nH]3)n2N)cc1	?	43%	89µM*	1%	?
O=C(O)CCC(=O)Nc1sc2c(c1C(=O)Nc1cccc3ccccc13)CCCCC2	?	-5%	?	50µM*	22µM*
NC(CSC(c1ccccc1)(c1ccccc1)c1cccc2ccccc12)C(=O)O (stereo unspecified)	·	?	56µM*	·	·
CCN1C(=O)/C(=C/c2nc3ccccc3c(=O)[nH]2)c2ccccc21	-29%	13%	-8%	-1%	-2%[59 µM]
O=C(O)CCCCCN1C(=O)/C(=C\c2ccc(-c3ccc(Cl)cc3)o2)SC1=S	?	40µM*	32µM*	6.3µM*	?
